{"source": "PubChem BioAssay (EPA / NIEHS)", "note": "The source made the active and inactive calls. The calls were made as follows: active = hit-call score of the fitted dose curve at least 0.9, where 1 is the maximum; inactive = score below 0.9. Peptide text beside a SMILES is read from it."}
{"test": "CCTE_Shafer_MEA_acute_synchrony_index: CCTE's Neural Acute Assay for Synchrony, Shafer Lab (AID 2284027);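 also: fitted for loss of signal so actives lower synchrony relative to DMSO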", "protocol": "CCTE_Shafer_MEA_acute assay is conducted using Axion Biosystems 48 well microelectrode array (MEA) plates and Maestro recording system. Each well of the MEA plate contains a grid of 16 microelectrodes embedded in the culture surface. Electrically active cells, such as neurons, can be cultured over the electrodes, and electrical activity in these cells can be recorded extracellularly. The spontaneous firing of neurons is captured from each electrode on a microsecond timescale providing both temporally and spatially precise data. […] The CCTE_Shafer_MEA_acute assay uses primary cultures of rat cortical neurons. As these cultures mature over time, neural networks develop functional activity and form cohesive networks in which electrical activity can be highly coordinated. Baseline 40-minute recordings are made on days post-plating 13 or 15, followed by a secondary 40-minute recording after chemical exposure.CCTE_Shafer_MEA_acute_synchrony_index is a component of the CCTE_Shafer_MEA_acute assay. It measures the synchrony of the neural network as a unitless measure between 0 (low synchrony) to 1 (high synchrony) during a recording in a microelectrode array (MEA) using Axion Biosystems Maestro 768 channel amplifier with the AxIS adaptive spike detector. The recordings before and after chemical treatment are used to calculate a percent change in the synchrony index in each well.Data from the assay component CCTE_Shafer_MEA_acute_synchrony_index was analyzed into 1 assay endpoint. This assay endpoint, CCTE_Shafer_MEA_acute_synchrony_index, was analyzed in the negative analysis fitting direction relative to DMSO as the negative control and baseline of activity. Using a type of functional reporter, gain or loss-of-signal activity can be used to understand electrical activity.\nSpontaneous activity in the cortical cultures was recorded using an Axion Biosystems Maestro 768 channel amplifier and Axion Integrated Studios (AxIS) v1.8 (or later) software. The amplifier recorded from all channels simultaneously (gain = 1200 x; sampling rate = 12.5 kHz/channel): raw signals were filtered with a Butterworth band-pass filter (300-5000 Hz), which filters out slower local field potentials leaving only fast potentials, i.e., \"spikes\", arising from extracellular currents associated with action potentials (Pine 2006; Wheeler and Nam 2011). On-line spike detection of filtered signals was conducted with the AxIS adaptive spike detector, using a threshold of 8x the root mean squared (rms) noise on each channel. Any electrodes with rms noise levels greater than 5 uV were grounded (e.g., no data were recorded). Once grounded, an electrode was grounded for the duration of the experiment. All recordings were conducted at 37 C. Wells were deemed usable if on the day of the exposure >/= 10 electrodes were active (defined as >/= 5 spikes/min). On DIV 13 or 15, a minimum of three wells from one cortical culture preparation were treated with each compound (0.03-40 uM). Prior to recording baseline activity, each mwMEA plate was placed in the Maestro at 37 C and allowed to sit for 20 min while firing rates stabilized. Baseline activity (40 min) was recorded before the addition of each compound. An additional 40 min of spontaneous activity was recorded in the presence of each compound. Changes in network parameters relative to baseline were assessed following compound treatment."}
{"smiles": "CC/C=C\\CCOC(=O)c1ccccc1O", "outcome": "inactive"}
{"smiles": "Nc1cccc(N)n1", "AC50": "0.003 µM (active)"}
{"smiles": "Oc1ccccc1Cc1ccccc1O", "AC50": "8.49 µM (active)"}
{"smiles": "c1ccc(Nc2cccc3ccccc23)cc1", "AC50": "8.24 µM (active)"}
{"smiles": "Nc1nc(N)nc(-c2ccccc2)n1", "outcome": "inactive"}
{"smiles": "CC1(C)CC(O)CC(C)(C)N1[O]", "outcome": "inactive"}
{"smiles": "CCCCCCCCCCCC(=O)N(C)CC(=O)O", "AC50": "21.9 µM (active)"}
{"smiles": "Cc1c(C(=O)c2c[nH]n(C)c2=O)ccc(S(C)(=O)=O)c1C1=NOCC1", "outcome": "inactive"}
{"smiles": "CCCC(C)C(=O)OCC", "note": "(stereo not drawn)", "outcome": "inactive"}
{"smiles": "COC(=O)[C@H](Cc1ccccc1)NC(=O)[C@@H](N)CC(=O)O", "note": "(H-Asp-Phe-OMe)", "outcome": "inactive"}
{"smiles": "C1CNCCN1", "outcome": "inactive"}
{"smiles": "CC(CCC(=O)O)(c1ccc(O)cc1)c1ccc(O)cc1", "outcome": "inactive"}
{"smiles": "CC(C)C(=O)OCCc1ccccc1", "outcome": "inactive"}
